Source: PubChem BioAssay
The list is not random: actives were taken first. Their share in the collection is about 2.5%.
Cruzain Triton: qHTS Assay for Promiscuous and Specific Inhibitors of Cruzain (with detergent). purified cruzain, Z-FR-AMC fluorescence, 0.01% Triton. 200,000 tested, 0.43% active. Cruzipain (Trypanosoma cruzi), P25779. AID 1478, 2009. Potency, µM, hits mostly inhibitors; further: nearly all actives have a fitted effect of over 40% in size
Target sequence (P25779 123-467 limits assumed): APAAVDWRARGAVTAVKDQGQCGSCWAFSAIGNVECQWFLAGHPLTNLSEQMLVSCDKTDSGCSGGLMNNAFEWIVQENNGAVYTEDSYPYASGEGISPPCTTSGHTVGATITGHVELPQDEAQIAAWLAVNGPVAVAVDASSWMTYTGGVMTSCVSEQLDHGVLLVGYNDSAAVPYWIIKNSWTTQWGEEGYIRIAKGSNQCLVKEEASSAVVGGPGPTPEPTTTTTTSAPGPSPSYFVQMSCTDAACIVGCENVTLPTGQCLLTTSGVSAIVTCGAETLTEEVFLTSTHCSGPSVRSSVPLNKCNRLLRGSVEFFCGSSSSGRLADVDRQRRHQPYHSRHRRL
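Compounds were screened in titration against cruzain (1.5 nM) with 0.01% Triton X-100 to counter colloidal aggregation. Activity was the AMC fluorescence increase over 60 s after adding 2 uM Z-FR-AMC at pH 5.5.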
Cruzain inh noDet: qHTS Assay for Promiscuous and Specific Inhibitors of Cruzain (without detergent); Cruzipain (Trypanosoma cruzi), P25779; Potency, µM, hits mostly inhibitors; 200,000 tested, 2.3% active; purified cruzain, Z-FR-AMC fluorescence, no detergent; further: nearly all actives have a fitted effect of over 40% in size
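Purified cruzain at 1.5 nM, pre-incubated 15 min with compound at room temperature in 100 mM sodium acetate pH 5.5, 5 mM DTT, 0.00005% Triton X-100. Reaction started with 2 uM Z-FR-AMC; AMC fluorescence increase over 60 s gives rate.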
Numbers stand for hits; ! = a repeat was not active. The call rests on the fitted dose curve; in most records, active means well fitted curve in the direction sought with a large enough effect; inconclusive means small, poorly fitted or top-dose-only effect, or another doubt; inactive means no such curve, though single readings can be large; an effect the other way counts as inactive or inconclusive.

Screening CCOC(=O)CCc1c(C)c2ccc(OCc3ccc([N+](=O)[O-])cc3)cc2oc1=O returned Cruzain Triton inactive and Cruzain inh noDet 10µM.
For COc1cc2c(cc1OC)C(COc1cc(C)cc(C)c1)N(C(=O)C(C)(C)C)CC2 (centres undefined) the results were Cruzain Triton inactive and Cruzain inh noDet inconclusive.
For CCn1c(=O)n(CC)c2cc(N3CCCCC3)c(NC(=O)Nc3ccccc3Cl)cc21 the results were Cruzain Triton inactive and Cruzain inh noDet inconclusive.
For COc1ccc(-c2cc(C)no2)cc1S(=O)(=O)NC1CCC(C)CC1 (centres undefined) the results were Cruzain Triton inactive and Cruzain inh noDet inactive.
`CSc1ccc(Cn2nnc(C(=O)Nc3ccc(C)c(C)c3)c2N)cc1` gave Cruzain Triton inactive and Cruzain inh noDet 25.1µM.
Screening Cc1ccc(OCC(=O)Nc2ccc(OCc3cc(=O)n4ccsc4n3)cc2)cc1C returned Cruzain Triton inactive and Cruzain inh noDet inactive.
Screening Cc1c(Cl)ccc2sc(N3CCN(C(=O)c4ccco4)CC3)nc12 returned Cruzain Triton inactive and Cruzain inh noDet inactive.
O=C(Cc1sc(-c2ccccc2)nc1-c1ccccc1)Nc1ccc(Cl)cc1 was read as Cruzain Triton inactive and Cruzain inh noDet inconclusive.
N#Cc1c(-c2ccccc2)cc(-c2ccccc2)nc1SCC(O)CS(=O)(=O)Cc1ccc(Cl)cc1 (centres undefined) was read as Cruzain Triton inactive and Cruzain inh noDet 7.9µM.
For Cc1sc2c(c1C)c(=O)n(-c1cccc(C(F)(F)F)c1)c(=O)n2Cc1ccc(F)cc1 the results were Cruzain Triton inactive and Cruzain inh noDet inactive.
`Cc1cccc(NC(=O)C2CCCN(S(=O)(=O)c3ccc4c(c3)CCCC(=O)N4)C2)c1` (centres undefined) gave Cruzain Triton inactive and Cruzain inh noDet inactive.
Screening Cc1noc(C)c1CSc1nc2sc(C)c(C)c2c(=O)n1-c1ccccc1 returned Cruzain Triton inactive and Cruzain inh noDet inactive.
COc1cccc(Nc2nc(-c3ccc(O)cc3)cs2)c1 was read as Cruzain Triton inactive and Cruzain inh noDet inactive.
`CCOc1ccccc1C(=O)N1CC(=O)Nc2ccc(Cl)cc2C1c1ccccc1` (centres undefined) gave Cruzain Triton inactive and Cruzain inh noDet inactive.
Screening COc1ccc(Br)c2c1-c1nc(NC(=O)c3cccc(C)c3)sc1C2 returned Cruzain Triton inactive and Cruzain inh noDet 6.31µM.
Screening CC(=O)c1ccc(NC(=O)CCc2c(C)nn(-c3ccc4nncn4n3)c2C)cc1 returned Cruzain Triton inactive and Cruzain inh noDet inactive.
For CCN1CCN(C(=O)c2ccc3c(c2)N(Cc2ccc(Cl)cc2)C(=O)c2ccccc2S3=O)CC1 (centres undefined) the results were Cruzain Triton inactive and Cruzain inh noDet inactive.
For CCn1c2ccccc2c2cc(NC(=O)CSc3nnc(-c4ccccc4)o3)ccc21 the results were Cruzain Triton inactive and Cruzain inh noDet 20µM.
O=[N+]([O-])c1ccc(Nc2nc3ccccc3s2)cc1 was read as Cruzain Triton 3.5µM and Cruzain inh noDet 4µM.
`CC(C)NC(=O)c1ccc(Cn2c(=O)c3cccn3c3cccnc32)cc1` gave Cruzain Triton inactive and Cruzain inh noDet inactive.
For COc1ccc2nc3oc(C(=O)N4CCN(c5cc(C)ccc5C)CC4)cc3cc2c1 the results were Cruzain Triton inactive and Cruzain inh noDet inactive.
`CC1CN(C(=O)N2CCC(C(=O)NC3CCCCCC3)CC2)c2ccccc2O1` (centres undefined) gave Cruzain Triton inactive and Cruzain inh noDet 7.94µM.
CCc1nnc(NC(=O)c2ccc(S(=O)(=O)N3CCCCC3C)cc2)s1 (centres undefined) was read as Cruzain Triton inactive and Cruzain inh noDet inactive.
Screening O=C(Nc1ccccc1-c1nc2ccccc2[nH]1)c1ccc(S(=O)(=O)N2CCCCC2)cc1 returned Cruzain Triton inactive and Cruzain inh noDet 10µM.
Screening O=c1[nH]c(SCc2nc3c(cnn3-c3ccccc3)c(=O)[nH]2)nc2ccccc12 returned Cruzain Triton inactive and Cruzain inh noDet inactive.
Screening CCOC(=O)N1CCN(C(=O)CN(c2cc(C)ccc2OC)S(=O)(=O)c2ccc(C)cc2)CC1 returned Cruzain Triton inactive and Cruzain inh noDet inconclusive.
For Cc1nc(N)sc1-c1csc(Nc2ccccn2)n1 the results were Cruzain Triton inconclusive and Cruzain inh noDet 13µM.
Screening Cc1ccc(NC(=O)Cn2c(=O)n(Cc3ccc(C(=O)NCc4ccc5c(c4)OCO5)cc3)c(=O)c3ccccc32)cc1 returned Cruzain Triton inactive and Cruzain inh noDet inconclusive.
Screening O=C(NC(Nc1ncc(S(=O)(=O)c2ccc([N+](=O)[O-])cc2)s1)(C(F)(F)F)C(F)(F)F)c1ccc(Cl)cc1 returned Cruzain Triton inactive and Cruzain inh noDet inactive.
Screening O=C(Nc1ccc(O)c(-c2nc3ccccc3s2)c1)C1=COCCO1 returned Cruzain Triton inactive and Cruzain inh noDet inactive.
Cc1cc(NC(=O)NCc2ccc3c(c2)CCN3C(=O)c2ccccc2)ccc1Br was read as Cruzain Triton inactive and Cruzain inh noDet inactive.
For O=C(Nc1nnc(Cc2c[nH]c3ccccc23)s1)c1ccc(Cl)cc1Cl the results were Cruzain Triton inactive and Cruzain inh noDet 25µM.
Nc1ccc(N2CCCCCC2)cc1 was read as Cruzain Triton inactive and Cruzain inh noDet 32µM.
CCC(=O)N1CCN(c2nc3ccccc3s2)CC1 was read as Cruzain Triton inactive and Cruzain inh noDet inactive.
Cc1cc(C(=O)CSc2nnc(-c3ccccc3)o2)c(C)n1CC1COc2ccccc2O1 (centres undefined) was read as Cruzain Triton inactive and Cruzain inh noDet 20µM.
O=C(CSc1ncc(S(=O)(=O)c2ccc(Cl)cc2)c(=O)[nH]1)Nc1cccc(C(F)(F)F)c1 was read as Cruzain Triton inconclusive and Cruzain inh noDet inactive.
Screening O=c1cc(CSc2ccccc2)[nH]c(=S)[nH]1 returned Cruzain Triton inactive and Cruzain inh noDet inactive.
CC(C)(C)c1ccc(-c2nnc(SCC(=O)c3ccc4c(c3)OCCO4)o2)cc1 was read as Cruzain Triton inactive and Cruzain inh noDet inactive.
Cc1ccc(CCNC(=O)c2cnc3c(C)cccn3c2=O)cc1 was read as Cruzain Triton inactive and Cruzain inh noDet inactive.
O=[N+]([O-])c1cc(Cl)c(Cl)c(Cl)c1 was read as Cruzain Triton inactive and Cruzain inh noDet inactive.
Screening COc1ccc(/C=C2\SC(=NCc3ccccc3)NC2=O)cc1 returned Cruzain Triton inactive and Cruzain inh noDet inactive.
COc1ccc(CNC(=O)Cn2nc(N3CCN(c4ccccc4)CC3)ccc2=O)c(OC)c1 was read as Cruzain Triton inactive and Cruzain inh noDet inconclusive.
CCc1nc2cccnc2n1-c1ccc(CC(=O)Nc2ccccc2Cl)cc1 was read as Cruzain Triton 12.6µM and Cruzain inh noDet inactive.
O=[N+]([O-])c1ccc(Cl)c(/C=N/N2CCN(Cc3ccc(Cl)cc3)CC2)c1 was read as Cruzain Triton inactive and Cruzain inh noDet inactive.
Screening N=C1/C(=C/c2cccn2CCOc2ccccc2)C(=O)N=C2SC=C(c3ccccc3)N12 returned Cruzain Triton inactive and Cruzain inh noDet 6.31µM.
For COC(=O)CN1C(=O)CSc2ccc(S(=O)(=O)Nc3ccc(F)c(Cl)c3)cc21 the results were Cruzain Triton inactive and Cruzain inh noDet inactive.
Screening CCc1ccc(C(=O)c2cnc3ccc(C)cc3c2S(=O)(=O)c2ccc(OC)cc2)cc1 returned Cruzain Triton inactive and Cruzain inh noDet inactive.
For Cc1ccc(-c2cc(-c3ccccc3)[nH]c(=S)c2C#N)cc1 the results were Cruzain Triton inactive and Cruzain inh noDet 16µM.
